Source: PubChem (National Center for Advancing Translational Sciences (NCATS))
IP6K1 inhibitor = Primary qHTS assay for small molecule inhibitors of Inositol hexaphosphate kinase 1 (IP6K1); Inositol hexakisphosphate kinase 1 (Homo sapiens), Q92551; IP6K1 kinase, ADP-Glo luminescence, 2 h; stronger effect = lower value; activity change, % (series mostly up to about 58 µM); actives 0.81% (n = 140,000); AID 1645851, 2021; in the data active = activity change below about -25%; note: % is set by controls: 0 for no effect and ±100 for the full control effect
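ADP-Glo luminescence measures ADP made by human IP6K1 during a 2 h RT reaction with ATP/IP6 (mix at 1.3 mM/130 uM); top library doses 57.5 and 19.1 uM final.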
KDM5B inh = Primary screen for KDM5B Histone Demethylases FDH-coupled qHTS; Lysine-specific demethylase 5B (Homo sapiens), Q9UGL1; KDM5B demethylase, FDH-coupled NADH fluorescence (FDH is formaldehyde dehydrogenase); Potency, µM (top dose mostly 57.7 µM), most hits filed as inhibitors; actives 2.6% (n = 220,000); active = well fitted inhibition curve with a large enough effect; inconclusive = small, poorly fitted or top-dose-only effect; inactive = no such curve, though single readings can be large or run the other way; note: potency is the fitted concentration of half-maximal effect; 0% is about no effect; nearly all actives have a fitted effect of over 70% in size
Target sequence (Q9UGL1 whole entry, looked up): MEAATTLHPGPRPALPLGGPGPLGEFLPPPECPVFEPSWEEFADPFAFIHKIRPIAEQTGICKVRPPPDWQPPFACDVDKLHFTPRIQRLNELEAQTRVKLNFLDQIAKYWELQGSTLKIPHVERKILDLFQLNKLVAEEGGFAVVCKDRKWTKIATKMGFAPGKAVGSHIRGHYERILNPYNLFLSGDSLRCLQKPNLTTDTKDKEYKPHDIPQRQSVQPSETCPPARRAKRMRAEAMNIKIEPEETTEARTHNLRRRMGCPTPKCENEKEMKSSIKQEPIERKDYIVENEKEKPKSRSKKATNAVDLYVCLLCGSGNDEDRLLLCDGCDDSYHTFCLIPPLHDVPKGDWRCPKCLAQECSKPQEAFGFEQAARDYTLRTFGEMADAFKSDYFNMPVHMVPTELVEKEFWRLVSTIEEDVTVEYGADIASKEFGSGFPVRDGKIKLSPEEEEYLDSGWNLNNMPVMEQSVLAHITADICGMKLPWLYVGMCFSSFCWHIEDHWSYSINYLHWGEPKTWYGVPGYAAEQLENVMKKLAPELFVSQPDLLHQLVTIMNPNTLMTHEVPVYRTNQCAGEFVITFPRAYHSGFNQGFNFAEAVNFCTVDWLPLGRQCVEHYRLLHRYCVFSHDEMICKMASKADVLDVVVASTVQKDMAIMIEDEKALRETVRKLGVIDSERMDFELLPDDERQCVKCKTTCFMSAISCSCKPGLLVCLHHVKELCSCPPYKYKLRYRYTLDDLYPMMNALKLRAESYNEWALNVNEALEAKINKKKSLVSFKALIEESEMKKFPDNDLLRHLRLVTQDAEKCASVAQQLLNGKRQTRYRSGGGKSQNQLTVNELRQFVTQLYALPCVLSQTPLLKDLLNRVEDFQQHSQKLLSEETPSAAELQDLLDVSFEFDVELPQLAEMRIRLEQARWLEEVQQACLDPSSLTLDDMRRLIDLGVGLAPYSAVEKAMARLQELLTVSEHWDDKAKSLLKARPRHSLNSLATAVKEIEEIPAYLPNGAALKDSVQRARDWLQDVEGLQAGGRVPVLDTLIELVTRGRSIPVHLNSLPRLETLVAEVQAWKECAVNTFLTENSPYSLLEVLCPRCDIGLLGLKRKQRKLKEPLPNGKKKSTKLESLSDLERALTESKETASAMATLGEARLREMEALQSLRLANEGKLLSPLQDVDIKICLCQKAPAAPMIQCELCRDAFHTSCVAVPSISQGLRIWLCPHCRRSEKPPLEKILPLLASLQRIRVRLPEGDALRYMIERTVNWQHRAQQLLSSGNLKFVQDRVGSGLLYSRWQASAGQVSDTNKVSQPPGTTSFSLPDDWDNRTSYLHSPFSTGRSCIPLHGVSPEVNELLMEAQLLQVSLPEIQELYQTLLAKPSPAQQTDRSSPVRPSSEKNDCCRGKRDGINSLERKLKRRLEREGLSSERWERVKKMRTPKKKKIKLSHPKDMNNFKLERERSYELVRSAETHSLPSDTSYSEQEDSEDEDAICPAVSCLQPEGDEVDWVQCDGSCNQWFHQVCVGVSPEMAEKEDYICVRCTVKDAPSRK
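Inhibition is measured as reduced NADH fluorescence generation from FDH coupling to formaldehyde release. Truncated KDM5BΔAP at 200 nM final acts on H3K4me3 peptide (12.5 µM in substrate mix) in pH 7.5 HEPES buffer with Tween-20, 30 min, room temperature.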
An asterisk follows results filed as active; i = inactive; ? = inconclusive; / = no result shown. In the library only some 2.7% were active in any assay of this set; here they are far more common.

SMILES | IP6K1 inhibitor | KDM5B inh
Cn1c(=O)c2c(ncn2CCC(=O)Nc2ccccc2F)n(C)c1=O | / | i
COC(=O)N1CCCC(C(=O)N2CCC(N3Cc4cccn4C3=O)CC2)C1 (stereo unspecified) | -8 | /
N#CCCCSc1ccc(C(F)(F)F)cn1 | / | i
CCOCC(=O)N[C@@H]1CN(c2ncccn2)C[C@H]1CO | -5 | ?
Cc1ccc2c(C(=O)Nc3ccc(F)cc3)cnn2c1 | 0 | ?
COc1ccc(-c2ccc3c(n2)c(=O)ncn3Cc2ccccc2)cn1 | 9 | i
O=C(C1CCCO1)N1CCN(Cc2coc(-c3ccc(Cl)cc3)n2)CC1 (stereo unspecified) | / | i
CCNC(=O)NC(=O)COC(=O)c1ccc(COc2ccc3c(C)cc(=O)oc3c2)cc1 | / | i
Cc1ccc(CNC(=O)Nc2cccc(-c3ccc(N4CCOCC4)nn3)c2)cc1 | -13 | i
Cc1nc(C2CC(NC(=O)c3cnc(N)nc3C(F)(F)F)C2)cc(=O)[nH]1 (stereo unspecified) | 9 | 28µM*
COc1ccc2nc3n(c2c1)[C@@H](CNCc1ccc(C#N)cc1)COC3 | -3 | 28µM*
O=C(NCC1CC1)c1ccccc1Nc1ccccc1 | / | i
Cc1ccc(S(=O)(=O)CC(=O)c2cccc(-c3ccc(I)cc3)c2)cc1 | / | i
CCNCc1ccc(-c2cccc(Cl)c2)o1 | / | i
CCc1noc(-c2ccn3c(CNC(=O)c4cccc(Cl)c4)nnc3c2)n1 | 6 | ?
N#Cc1cccc(CN2CC(COc3ccccc3)C3(C2)CN(c2ccccc2)C3)c1 (stereo unspecified) | 12 | 40µM*
COc1cccc(NC(=O)CCC2CCN(S(=O)(=O)c3ccccc3)CC2)c1 | 23 | 28µM*
COc1ccc(-c2cc(C(=O)N3CCOCC3)c3c(C)nn(-c4ccccc4)c3n2)cc1 | 2 | 79µM*
CN(C)C[C@@H]1CN(c2ncccn2)C[C@H]1NC(=O)c1cccc(F)c1 | 4 | 20µM*
O=C(c1ccc(N2CCCC2)nc1)N1CCC(N2CCOCC2)CC1 | 1 | ?
CCC(C(=O)Nc1nc2c(C)cccc2s1)c1ccccc1 (stereo unspecified) | / | i
O=c1c2nc(-c3ccccc3)ccc2ncn1-c1ccccc1 | 2 | 40µM*
Cc1cc(C)c(CNC(=O)c2nc(-c3cccc(O)c3)cc3[nH]ccc23)c(=O)[nH]1 | -15 | 32µM*
CNc1ncc(CN(C)C(=O)c2cc(S(N)(=O)=O)ccc2F)cn1 | -2 | 22µM*
COCCn1c(SC(C)C(=O)c2ccc(Br)cc2)nnc1-c1cccc(C)c1 (stereo unspecified) | / | i
SMILES | IP6K1 inhibitor | KDM5B inh
Cn1ccc(C(=O)NCc2nnc3n2C(C(=O)NCC2CC2)CC3)n1 (stereo unspecified) | 18 | 100µM*
CC(C)C[C@@H]1N[C@H](C(=O)N2CCCC2)Cc2c[nH]c3cccc1c23 | -4 | ?
O=C(NCC1Cn2cccc2CN1Cc1ccccc1)c1ccc2cc[nH]c2c1 (stereo unspecified) | -2 | 25µM*
CC(C)CNc1ccc2c(n1)C(C)(C(=O)Nc1cccnc1)CN(Cc1ccccc1)C2 (stereo unspecified) | 7 | 32µM*
O=C1CC(c2cccc(Br)c2)c2cc(Br)c3ccccc3c2N1 (stereo unspecified) | / | i
CCOc1ccc(CC(=O)N2CCC[C@H]2c2nc(-c3ccc(OC)c(OC)c3)no2)cc1OCC | 0 | i
C#CCNC(=O)c1nc2sccn2c1-c1cccnc1 | 4 | /
O=C(Nc1ccc(Cl)cc1)c1nc2c(o1)CCN(Cc1ccccc1)CC2 | 6 | 32µM*
COCCn1cncc1CNc1nc(C)nc2ncccc12 | 11 | i
COCCN1CCOc2nc(-c3cc(F)cc(OC)c3)ncc2C1=O | -7 | 32µM*
COc1ccc(Cl)cc1C(=O)NCc1nnc2ccc(-c3ccc(C)c(C)c3)nn12 | -1 | 32µM*
O=C(NC1CCCCC1)c1cc(Sc2ccc(Cl)cc2)nc2ccccc12 | / | i
C[S+](=O)([O-])c1ccc(-c2cc3c(cn2)CN(CCc2ccccc2)CCN3)cc1 | 2 | 40µM*
Cc1cn2nc(C(=O)N3CCC(C(N)=O)CC3)cc2c(N2CCCC2)n1 | 0 | ?
COc1ccc(CN2CCC3(C2)C(=O)N(c2ccccc2)c2ccccc23)cc1 (stereo unspecified) | -4 | ?
COCCNc1nc(NCc2ccccc2OC)c2cnn(C)c2n1 | -10 | ?
CCc1noc(-c2nc(Cc3ccccc3C)no2)n1 | 5 | i
COc1ccc(C(=O)OCc2nc(N)c3ccccc3n2)c(O)c1 | / | i
COc1ccccc1N1CCCc2ncc(C(=O)Nc3cccc(C(F)(F)F)c3)cc21 | 0 | 32µM*
COc1cccc(C(=O)Nc2ccc3oc(C)nc3c2)c1OC | / | i
